# Shown are actives, neighbours in structure and some others; about 3.4% of the full set was active somewhere.
# MITF inh = blocks human microphthalmia-associated transcription factor. 650,000 compounds, 0.91% hits. AlphaScreen MITF homodimerization, bead proximity signal. O75030. inhibition, % at 2.6 µM; in the data active = inhibition above about 50%;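 also: 0% = vehicle wells with protein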
# GPR151 activ = activators of human GPR151; Q8TDV0; PathHunter beta-arrestin GPR151 cells, luminescence; activation, % at 11.2 µM; 650,000 compounds, 1% hits; in the data active = activation above about 4.9%;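 also: 0% = median of compound wells and 100% = cells with positive control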
# TEAD-YAP inh = TEAD-YAP interaction inhibition; HEK-TIYL cells, TEAD-Gal4/YAP UAS-luciferase luminescence; inhibition, % at 9.12 µM; 640,000 compounds, 1.4% hits; AID 1259422; in the data active = inhibition above about 32%;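 also: 0% = median of test compound wells and 100% = reference inhibitor wells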
# FBW7 act = human FBW7 E3 ligase activation, primary screen | normalized activity (activation), % at 26.1 µM | 650,000 compounds, 0.13% hits | Q969H0 | AID 1259310 | AlphaScreen FBW7–phospho-cyclin E peptide binding, activator screen; in the data active = normalized activity above about 1.9%;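 also: purified mutant Fbw7 with reduced substrate affinity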
# Target sequence (Q969H0 whole entry, looked up): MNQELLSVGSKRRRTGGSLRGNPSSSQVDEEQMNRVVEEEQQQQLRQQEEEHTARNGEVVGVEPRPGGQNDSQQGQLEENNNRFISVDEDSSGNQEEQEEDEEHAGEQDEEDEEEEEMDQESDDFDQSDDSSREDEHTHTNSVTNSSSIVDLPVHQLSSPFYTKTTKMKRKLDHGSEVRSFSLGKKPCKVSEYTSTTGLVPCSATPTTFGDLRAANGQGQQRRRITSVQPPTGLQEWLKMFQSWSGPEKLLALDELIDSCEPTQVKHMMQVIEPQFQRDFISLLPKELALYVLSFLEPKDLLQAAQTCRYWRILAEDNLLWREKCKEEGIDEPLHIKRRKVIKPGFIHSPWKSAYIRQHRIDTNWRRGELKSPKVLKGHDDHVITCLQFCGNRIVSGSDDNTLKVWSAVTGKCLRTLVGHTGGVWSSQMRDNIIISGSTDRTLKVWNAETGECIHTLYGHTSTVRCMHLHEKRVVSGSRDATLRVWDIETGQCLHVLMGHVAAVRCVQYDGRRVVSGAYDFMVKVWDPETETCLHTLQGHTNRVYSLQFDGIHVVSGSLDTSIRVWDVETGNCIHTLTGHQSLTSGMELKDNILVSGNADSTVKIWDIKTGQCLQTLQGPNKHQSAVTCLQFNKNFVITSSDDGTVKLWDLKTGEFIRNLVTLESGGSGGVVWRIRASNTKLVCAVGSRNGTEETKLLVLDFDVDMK
# GPR151 conf act = confirmation of human GPR151 activators; shares compounds with GPR151 activ; GPR151 PathHunter beta-arrestin cells, luminescence, 90 min; % of EA-reagent control over plate median; activation, % at 11.2 µM; AID 1508609; 6,700 tested, under 10 active;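 active = mean percent activation across replicates above the confirmation screen cutoff of 4.91%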
# GPR119 ag = counter-screen for GPR151 activators: effect on human GPR119. shares compounds with GPR151 activ. GPR119 PathHunter beta-arrestin cells, luminescence, 90 min; 0 = compound-well median, 100 = enzyme-acceptor control. activation, % at 11.2 µM. 6,700 compounds, 0.3% hits. AID 1508611;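 active = mean percent activation in the counterscreen above 29.09%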;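 also: counterscreen on off-target GPR119 to flag nonselective hits from the GPR151 activator screen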
# * = called active by the depositor; . = no result shown.
SMILES,MITF inh,GPR151 activ,TEAD-YAP inh,FBW7 act,GPR151 conf act,GPR119 ag
O=C(Cc1ccccc1)Nc1nnc(S(=O)(=O)N2CCCC2)s1,-6,-2,-2,0,.,.
CCOc1ccccc1NC(=O)c1ccccc1NS(C)(=O)=O,-6,0,10,0,.,.
COc1ccc(C(c2nnnn2C(C)C)N2CCN(c3ccccc3OC)CC2)cc1 (configuration not stated),3,-1,-5,0,.,.
COc1ccc(CCNc2ccnc(Nc3ccc(N4CCOCC4)cc3)n2)cc1,10,8.3*,78*,0,3,60*
O=C(Cc1cn(-c2ccc(N3CCOCC3)nn2)c2ccccc12)NCCN1CCOCC1,-5,-2,-26,0,.,.
CCC(C)NC(=O)c1ccc2nc(NC(=O)c3cc([N+](=O)[O-])cc([N+](=O)[O-])c3)sc2c1 (configuration not stated),1,1,9,0,.,.
CCOC(=O)c1ccccc1NC(=O)CN(c1ccc(OC)c(Cl)c1)S(C)(=O)=O,13,0,-3,0,.,.
c1ccc(CN2CCC(N3CCN(C4CCCC4)CC3)CC2)cc1,31,5.1*,11,0,0,6
COc1ccc(C(=O)/C=C/Nc2ccccc2I)cc1,-1,1,-2,0,.,.
Cc1ccc(NC(=O)CN(c2ccc3c(c2)OCO3)S(C)(=O)=O)cc1Cl,9,5.1*,-7,0,0,11
CC(C)C(c1nnnn1Cc1ccccc1)N1CCN(C2CCCC2)CC1 (configuration not stated),3,9.0*,4,0,-1,-3
COC(=O)c1ccccc1NC(=O)CN(c1ccc(Cl)c(Cl)c1)S(C)(=O)=O,15,-1,5,0,.,.
Cc1cc(C)cc(NC(=O)COc2cccc(C)c2)c1,-17,6.3*,5,0,-1,2
COc1ccc(CCNc2ccnc(N3CCOCC3)n2)cc1,-10,2,2,0,.,.
COc1ccc(N2C(=O)CC(Sc3nc4c(cc3C#N)CC(C)CC4)C2=O)cc1 (configuration not stated),-1,1,-8,0,.,.
CCC(C)NC(=O)c1ccc2nc(NC(=O)c3ccc([N+](=O)[O-])cc3)sc2c1 (configuration not stated),13,8.8*,3,0,0,1
COc1ccc(-c2csc(/C(C#N)=C/Nc3ccc(F)c([N+](=O)[O-])c3)n2)cc1OC,-3,5.2*,1,0,3,8
COC(=O)c1ccccc1OCCOc1ccccc1C(=O)OC,9,5.6*,-11,1,0,11
CS(=O)(=O)N(CC(=O)NCCC1=CCCCC1)c1ccc(F)c(Cl)c1,-19,-2,1,0,.,.
O=S(=O)(c1cccc2ccccc12)N1CCN(c2ccc(F)cc2)CC1,0,19*,-5,0,0,-6
Cc1ccc(N(CC(=O)Nc2cc(Cl)ccc2C)S(C)(=O)=O)c(C)c1,-15,6.9*,7,0,0,6
CC(C)n1nnnc1C(c1ccccc1F)N1CCN(c2ccccc2)CC1 (configuration not stated),-1,6.0*,2,0,0,10
COc1cccc(CN2CCN(C(=O)c3cc(Br)cs3)CC2)c1,-2,5.8*,-2,0,1,11
COC(=O)c1ccccc1NC(=O)CN(c1ccc(F)c(Cl)c1)S(C)(=O)=O,8,13*,5,0,-2,31*
CC(=O)Nc1ccc(N=Cc2ccc(OC(=O)c3cccc([N+](=O)[O-])c3)cc2)cc1,14,-2,17,0,.,.
SMILES,MITF inh,GPR151 activ,TEAD-YAP inh,FBW7 act,GPR151 conf act,GPR119 ag
Cc1ccc(-c2noc(CCC(=O)N3CCCCC3C)n2)cc1 (configuration not stated),1,1,-10,0,.,.
CS(=O)(=O)N(CC(=O)Nc1ccc(Cl)c(Cl)c1)c1ccc2c(c1)OCO2,-1,0,-1,1,.,.
COc1ccc(N2CCN(S(=O)(=O)c3ccccc3C(F)(F)F)CC2)cc1,0,5.1*,2,0,0,1
O=C(NCCN1CCNCC1)c1cc(C2COc3ccccc3O2)nc2ccc(-c3cn[nH]c3)cc12 (configuration not stated),-2,0,0,0,.,.
CCOC(=O)c1ccccc1NC(=O)Nc1ccc(F)cc1,-5,7.5*,-1,0,0,4
O=C(Cn1cc(C(=O)c2ccccc2)c(=O)c2ccccc21)Nc1ccc2c(c1)OCCO2,-5,6.6*,7,0,0,6
COc1ccc(CCNc2cc(-c3ccc(N4CCN(C)CC4)cc3)ncn2)cc1,14,6.9*,-16,0,0,1
CS(=O)(=O)N1N=C(c2ccc(Br)cc2)CC1c1cc2ccccc2nc1Cl (configuration not stated),8,0,13,0,.,.
O=C(OCCNC1=C(Cl)C(=O)c2ccccc2C1=O)c1ccccc1,5,1,-3,0,.,.
COc1ccc(-c2ccc(C(=O)NCCN3CCOCC3)s2)cc1,1,2,0,0,.,.
Cn1c(CC(=O)NN)nc2ccccc21,-2,6.2*,8,0,1,7
COc1ccc(C(=O)N2CCN(Cc3ccc4ccccc4c3)CC2)cc1,47,7.7*,36*,-1,1,-1
CC1CCCCN1C(=O)CCc1nc(-c2ccc(Cl)cc2)no1 (configuration not stated),-1,6.7*,-16,0,0,-14
CC1=CC(C)(C)N2C(=O)C3(C(C#N)=C(N)OC4=C3C(=O)CC(C)(C)C4)c3c(C)c(C)cc1c32 (configuration not stated),4,9.5*,-4,0,1,3
NC(=O)c1ccc(-c2nc3ccc(C(=O)NCCOc4ccccc4)cc3s2)cc1,-2,5.7*,-33,0,0,-3
COc1ccc(/C(O)=C2\C(=O)C(=O)N(c3ccc(C(=O)O)cc3)C2c2ccccc2)cc1 (configuration not stated),31,9.3*,-35,0,0,11
CCc1cc2c3c(c1)C1(C(=O)N3C(C)(C)C=C2C)C(C#N)=C(N)OC2=C1C(=O)CC(C)(C)C2 (configuration not stated),14,0,3,0,.,.
CC1(C2CCN(C(=O)C(=O)c3ccccc3)CC2)NC(=O)N(C2Cc3ccccc3C2)C1=O (configuration not stated),-9,5.2*,1,0,0,5
O=S(=O)(c1cccc2ccccc12)N1CCN(c2ncccn2)CC1,13,-1,7,0,.,.
COc1ccc(N2CCN(S(=O)(=O)c3ccccc3F)CC2)cc1,6,-1,4,0,.,.

# Screens deposited in PubChem BioAssay by The Scripps Research Institute Molecular Screening Center.
